# Records with an inconclusive call do not appear. The source made the active and inactive calls. Calls come from the whole dose curve; as a rule, active = well fitted curve in the direction sought with a large enough effect; inconclusive = small, poorly fitted or top-dose-only effect, or another doubt; inactive = no such curve, though single readings can be large; an effect the other way counts as inactive or inconclusive.
# Key:
# [1] = Quantitative High-Throughput drug screen in 47 multiple myeloma cell lines against the NCATS MIPE library collection: FR4_PLB cell viability assay (AID 1918924; note: nearly all actives have a fitted effect of over 35% in size)
# Method in brief: (§1)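 Myeloma cells (500 per well) were exposed to MIPE 4.0 compounds by pin transfer and incubated 48 hours at 37C, 5% CO2. Viability was read as ATP by CellTiter-Glo luminescence, normalised to DMSO (100%) and media-only (0%) wells.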
# [2] = Quantitative High-Throughput drug screen in 47 multiple myeloma cell lines against the NCATS MIPE library collection: Delta47_JCRB cell viability assay (AID 1918925; note: nearly all actives have a fitted effect of over 45% in size)
# Method in brief: (§2)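 Steps: seed 500 cells per well; pin-transfer MIPE 4.0 library; incubate 48 h at 37C, 5% CO2, humidified; add CellTiter-Glo, 5 min room temperature; read luminescence.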
# [3] = Quantitative High-Throughput drug screen in 47 multiple myeloma cell lines against the NCATS MIPE library collection: AMO1_DSMZ cell viability assay (AID 1918927; note: nearly all actives have a fitted effect of over 30% in size)
# Method in brief: as §2
# [4] = Quantitative High-Throughput drug screen in 47 multiple myeloma cell lines against the NCATS MIPE library collection: ARP1_JJKsccF8 cell viability assay (AID 1918928; note: nearly all actives have a fitted effect of over 40% in size)
# Method in brief: (§3)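 CellTiter-Glo luminescence after 48 h exposure gives viability, scaled between DMSO-only (100%) and media-only (0%) controls. Library compounds are pinned onto 500 myeloma cells per well, incubated at 37C with 5% CO2.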
# [5] = Quantitative High-Throughput drug screen in 47 multiple myeloma cell lines against the NCATS MIPE library collection: ARD_JJKsccE7 cell viability assay (AID 1918929)
# Method in brief: as §2
# [6] = Quantitative High-Throughput drug screen in 47 multiple myeloma cell lines against the NCATS MIPE library collection: KMM1_JCRB cell viability assay (AID 1918960); note: nearly all actives have a fitted effect of over 30% in size
# Method in brief: as §3
# [7] = Quantitative High-Throughput drug screen in 47 multiple myeloma cell lines against the NCATS MIPE library collection: JIM3_ECACC cell viability assay (AID 1918963; note: nearly all actives have a fitted effect of over 35% in size)
# Method in brief: as §1
# [8] = Quantitative High-Throughput drug screen in 47 multiple myeloma cell lines against the NCATS MIPE library collection: INA6_PLB cell viability assay (AID 1918965; note: nearly all actives have a fitted effect of over 55% in size)
# Method in brief: (§4)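 CellTiter-Glo ATP luminescence gave viability after 48 h compound treatment at 37C of 500 multiple myeloma cells per well. Normalisation used DMSO-only wells as 100% and media-only wells as 0% viability; primary qHTS of approved and investigational drugs.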
# [9] = Quantitative High-Throughput drug screen in 47 multiple myeloma cell lines against the NCATS MIPE library collection: Karpas25_ECACC cell viability assay (AID 1918968; note: nearly all actives have a fitted effect of over 35% in size)
# Method in brief: as §2
# [10] = Quantitative High-Throughput drug screen in 47 multiple myeloma cell lines against the NCATS MIPE library collection: KMS27_JCRB cell viability assay (AID 1918970); conditions: KMS27 myeloma cells, CellTiter-Glo ATP viability, 48 h; viability (% of DMSO): at 45.8 µM (top of the series); note: nearly all actives have a fitted effect of over 30% in size
# Method in brief: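 ATP-based viability (CellTiter-Glo luminescence) is measured in cells treated 48 h with approved and investigational drugs at 37 °C. Controls are DMSO-only wells for full viability and media-only wells for none.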
# [11] = Quantitative High-Throughput drug screen in 47 multiple myeloma cell lines against the NCATS MIPE library collection: JIM1_ECACC cell viability assay (AID 1918964)
# Method in brief: as §2
# [12] = Quantitative High-Throughput drug screen in 47 multiple myeloma cell lines against the NCATS MIPE library collection: JJN3_DSMZ cell viability assay (AID 1918966; note: nearly all actives have a fitted effect of over 50% in size)
# Method in brief: as §2
# [13] = Quantitative High-Throughput drug screen in 47 multiple myeloma cell lines against the NCATS MIPE library collection: H1112_PLB cell viability assay (AID 1918967; note: nearly all actives have a fitted effect of over 30% in size)
# Method in brief: as §2
# [14] = Quantitative High-Throughput drug screen in 47 multiple myeloma cell lines against the NCATS MIPE library collection: KMS12BM_JCRB cell viability assay (AID 1918971); note: nearly all actives have a fitted effect of over 35% in size
# Method in brief: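 We plated 500 myeloma cells per well, pinned in MIPE 4.0 compounds, and incubated for 48 hours at 37C. ATP was then quantified with CellTiter-Glo, with DMSO and media-only wells defining 100% and 0%.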
# [15] = Quantitative High-Throughput drug screen in 47 multiple myeloma cell lines against the NCATS MIPE library collection: Karpas620_DSMZ cell viability assay (AID 1918959); note: nearly all actives have a fitted effect of over 30% in size
# Method in brief: as §1
# [16] = Quantitative High-Throughput drug screen in 47 multiple myeloma cell lines against the NCATS MIPE library collection: Karpas417_ECACC cell viability assay (AID 1918961); conditions: Karpas417 myeloma viability, CellTiter-Glo ATP luminescence, 48 h; viability (% of DMSO): at 45.8 µM (top of the series)
# Method in brief: as §4
# [17] = Quantitative High-Throughput drug screen in 47 multiple myeloma cell lines against the NCATS MIPE library collection: KHM11_PLB cell viability assay (AID 1918962); note: nearly all actives have a fitted effect of over 35% in size
# Method in brief: as §1
# Potency is the fitted concentration of half-maximal effect.
Structure (SMILES),Potency [1],Potency [2],Potency [3],Potency [4],Potency [5],Potency [6],Potency [7],Potency [8],Potency [9],Potency [10],Potency [11],Potency [12],Potency [13],Potency [14],Potency [15],Potency [16],Potency [17]
CC(C)N(CCCNC(=O)Nc1ccc(C(C)(C)C)cc1)C[C@H]1O[C@@H](n2cc(Br)c3c(N)ncnc32)[C@H](O)[C@H]1O,23.5 µM (active),16.6 µM (active),inactive,20.9 µM (active),inactive,inactive,29.6 µM (active),18.7 µM (active),14.8 µM (active),inactive,,,,,,,
CNC(=O)c1cc(COc2nnc(Nc3ccc(Cl)cc3)c3ccoc23)ccn1,26.4 µM (active),inactive,5.26 µM (active),,,9.35 µM (active),inactive,13.2 µM (active),inactive,inactive,inactive,29.6 µM (active),inactive,26.4 µM (active),,,
C[C@H]1[C@H](O)O[C@@H]2O[C@@]3(C)CC[C@@H]4[C@H](C)CC[C@@H]1[C@@]24OO3,6.62 µM (active),5.9 µM (active),,1.66 µM (active),4.18 µM (active),,,1.66 µM (active),1.66 µM (active),13.2 µM (active),,,16.6 µM (active),1.66 µM (active),5.26 µM (active),2.09 µM (active),
CC[C@H](NC(=O)[C@H](C)NC)C(=O)N1C[C@@H](O)C[C@H]1Cc1c(-c2[nH]c3cc(F)ccc3c2C[C@H]2C[C@H](O)CN2C(=O)[C@H](CC)NC(=O)[C@H](C)NC)[nH]c2cc(F)ccc12,inactive,16.6 µM (active),4.69 µM (active),,9.35 µM (active),14.8 µM (active),1.48 µM (active),11.8 µM (active),16.6 µM (active),0.935 µM (active),2.09 µM (active),inactive,11.8 µM (active),inactive,,,inactive
CC(O)=C(C#N)C(=O)Nc1ccc(C(F)(F)F)cc1,16.6 µM (active),18.7 µM (active),6.62 µM (active),,,inactive,23.5 µM (active),26.4 µM (active),26.4 µM (active),,,,,14.8 µM (active),inactive,,
CNC(=O)[C@H](CC1=CN=C2C=CCC=C12)NC(=O)[C@@H](CC(=O)NO)CC(C)C,inactive,26.4 µM (active),0.0743 µM (active),inactive,0.118 µM (active),0.148 µM (active),26.4 µM (active),33.2 µM (active),6.62 µM (active),0.0935 µM (active),0.0833 µM (active),,,inactive,0.0743 µM (active),0.0209 µM (active),
COc1cc2c(cc1Cc1cccc(Cl)c1F)c(=O)c(C(=O)O)cn2[C@H](CO)C(C)C,20.9 µM (active),20.9 µM (active),,16.6 µM (active),,,20.9 µM (active),13.2 µM (active),14.8 µM (active),,,,,6.62 µM (active),,,
Cc1ccc(NC(=O)c2ccc(CN3CCN(C)CC3)cc2)cc1Nc1nc(-c2cccnc2)cs1,20.9 µM (active),6.62 µM (active),18.7 µM (active),23.5 µM (active),23.5 µM (active),16.6 µM (active),14.8 µM (active),5.26 µM (active),5.9 µM (active),20.9 µM (active),,16.6 µM (active),,23.5 µM (active),,,
N[C@@H](CC(=O)N1CCn2c(nnc2C(F)(F)F)C1)Cc1cc(F)c(F)cc1F,inactive,inactive,inactive,inactive,,inactive,inactive,,inactive,inactive,inactive,,inactive,inactive,inactive,,inactive
CN(C)CCN(Cc1ccc(Cl)cc1)c1ccccn1,inactive,9.35 µM (active),,inactive,inactive,inactive,inactive,20.9 µM (active),11.8 µM (active),inactive,,,,inactive,inactive,,
O=C(c1ccc(F)c(F)c1Nc1ccc(I)cc1F)N1CC(O)([C@H]2CCCCN2)C1,20.9 µM (active),20.9 µM (active),3.32 µM (active),,10.5 µM (active),11.8 µM (active),14.8 µM (active),10.5 µM (active),16.6 µM (active),0.264 µM (active),,,,23.5 µM (active),0.105 µM (active),,
CN(C)c1ccccc1CN1CCCN(Cc2ccccc2N(C)C)C1c1ccncc1,18.7 µM (active),20.9 µM (active),16.6 µM (active),,18.7 µM (active),,,23.5 µM (active),16.6 µM (active),,,,,16.6 µM (active),,,3.32 µM (active)
O=C(Nc1cccc(Cl)c1)Nc1ncc(CCNc2ncnc3ccsc23)s1,6.62 µM (active),7.43 µM (active),1.05 µM (active),,4.69 µM (active),5.9 µM (active),13.2 µM (active),7.43 µM (active),18.7 µM (active),,,5.26 µM (active),0.0833 µM (active),6.62 µM (active),3.32 µM (active),,4.18 µM (active)
CN1CCN(c2ncc(-c3cc(Cl)cc(Cl)c3Cl)c(N)n2)CC1,inactive,23.5 µM (active),,inactive,inactive,,inactive,13.2 µM (active),,,23.5 µM (active),,,inactive,20.9 µM (active),,

# Source: PubChem BioAssay (NCATS)
